# High-throughput results from PubChem BioAssay.
# FLuc modulator: qHTS profiling assay for firefly luciferase inhibitor/activator using purifed enzyme and Km concentrations of substrates (counterscreen for miR-21 project); Luciferin 4-monooxygenase (Photinus pyralis), P08659; hit rate 6.9% among 360,000; Potency, µM (highest dose often 57.5 µM), for the others: at the top dose activity change, negative = inhibition, hits mostly inhibitors; purified FLuc, Km substrates, luminescence inhibition; AID 588342, 2011;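 further: plate controls were vehicle for no effect and reference inhibitor for full effect; nearly all actives have a fitted effect of over 55% in size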
# Target sequence (P08659 whole entry, looked up): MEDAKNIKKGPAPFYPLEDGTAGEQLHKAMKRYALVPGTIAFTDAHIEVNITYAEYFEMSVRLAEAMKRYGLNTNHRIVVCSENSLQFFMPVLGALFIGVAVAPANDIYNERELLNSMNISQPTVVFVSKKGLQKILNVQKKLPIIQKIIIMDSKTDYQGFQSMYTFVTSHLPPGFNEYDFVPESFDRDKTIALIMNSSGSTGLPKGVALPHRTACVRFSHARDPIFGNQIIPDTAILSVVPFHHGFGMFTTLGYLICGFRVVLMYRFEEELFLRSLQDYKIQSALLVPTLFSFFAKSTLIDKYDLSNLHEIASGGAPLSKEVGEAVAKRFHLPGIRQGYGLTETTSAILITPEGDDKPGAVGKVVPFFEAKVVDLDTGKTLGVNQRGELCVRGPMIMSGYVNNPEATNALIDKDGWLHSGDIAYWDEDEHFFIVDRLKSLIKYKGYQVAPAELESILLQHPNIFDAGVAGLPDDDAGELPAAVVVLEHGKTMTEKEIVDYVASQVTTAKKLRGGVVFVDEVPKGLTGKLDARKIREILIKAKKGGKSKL
#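 Purified P. pyralis luciferase (10nM final) with 10uM D-luciferin and 10uM ATP (Km levels) in 50mM Tris acetate pH 7.5, 10mM Mg acetate, 0.01% Tween-20, 0.05% BSA; qHTS 6-point titration, ~60 µM downward; luminescence read.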
# Rab9 prom act: qHTS Assay for Rab9 Promoter Activators | Huh7 Rab9 promoter-luciferase reporter, luminescence, 24 h | Potency, µM (series often up to 9.22 µM), for the others: at the highest dose activation, negative = inhibition, hits mostly activators | hit rate 2.8% among 320,000; further: % of control where 0% means no effect; nearly all actives have a fitted effect of over 60% in size
#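 Huh7 cells stably carrying Rab9 promoter–luciferase reporter, plated 1500 cells/well, compound added after 2 h and incubated 24 h at 37 °C; luciferase luminescence then read after 10 min with detection reagent.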
# NPC1 prom act: qHTS Assay for NPC1 Promoter Activators | Huh7 NPC1 promoter luciferase reporter, 24 h | Potency, µM (titrated, usually from 9.22 µM), for the others: at the top dose activation, most hits filed as activators | hit rate 2.4% among 320,000; further: % of control where 0% means no effect; nearly all actives have a fitted effect of over 60% in size
#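 In 1536-well qHTS, Huh7 cells harboring an NPC1 promoter–luciferase construct received compound for 24 h; activation was quantified by luminescence following luciferase reagent addition.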
# ELG1 repair inh: qHTS screen for small molecules that inhibit ELG1-dependent DNA repair in human embryonic kidney (HEK293T) cells expressing luciferase-tagged ELG1 | AID 504467, 2011 | hit rate 2.3% among 330,000 | HEK293T ELG1-luciferase reporter, luminescence, 16 h; DNA damage induced by 5-fluorouridine | Potency, µM (highest dose often 46.1 µM), for inactives: top-dose activity change, negative = inhibition, actives largely listed as inhibitors; further: on the % scale 0 is the no-effect control and ±100 the full control effect; nearly all actives have a fitted effect of over 55% in size
#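 Cells (2,000 per well) received 5-fluorouridine plus test compound or DMSO and were incubated 16 hr at 37 °C, 5% CO2. Luciferase activity was read by luminescence 30 min after ONE-Glo addition; signal suppression marked inhibition of damage-induced ELG1 function.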
# SMN2 splice up: qHTS Assay for Enhancers of SMN2 Splice Variant Expression; HEK293 SMN2-luciferase splicing reporter, luminescence, 30-36 h; Potency, µM (series often up to 46.1 µM), for inactives: top-dose activity change, positive = activation, most hits filed as activators; hit rate 2.8% among 210,000; AID 1458, 2008; further: % of control where 0% means no effect; nearly all actives have a fitted effect of over 55% in size
#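 HEK293 cells carry an SMN2 minigene-luciferase reporter in which exon 7 inclusion puts luciferase in frame. Cells were seeded at 2000 cells/well, attached for 10-12 hours, then exposed to compounds for 30-36 hours at 37C before ONE-Glo luminescence.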
# ELG1 genotox: qHTS screen for small molecules that induce genotoxicity in human embryonic kidney (HEK293T) cells expressing luciferase-tagged ELG1. HEK293T ELG1-luciferase reporter, luminescence, 16 h. Potency, µM (series often up to 46 µM), for the others: top-dose activity change, positive = activation, most hits filed as activators. hit rate 1.3% among 330,000. AID 504466, 2011; further: % of control where 0% means no effect; nearly all actives have a fitted effect of over 60% in size
#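 Quantitative HTS format in 1536-well plates. HEK293T ELG1-luciferase reporter cells receive test compound and are incubated 16 hr at 37 °C, 5% CO2; ONE-Glo added, 30 min room temperature, then luminescence read.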
# Active calls of the source: *; ? = inconclusive; nt = no result shown; [ ] = dose if it differs, or a comment. A selection: hits, their analogues and other compounds. The true share with any hit is near 9.2%. The call rests on the fitted dose curve; in most records, active means well fitted curve in the direction sought with a large enough effect; inconclusive means small, poorly fitted or top-dose-only effect, or another doubt; inactive means no such curve, though single readings can be large; an effect the other way counts as inactive or inconclusive. Potency means the concentration at half of the fitted maximal effect.
SMILES,FLuc modulator,Rab9 prom act,NPC1 prom act,ELG1 repair inh,SMN2 splice up,ELG1 genotox
N#CCCN(C(=O)COC(=O)CNC(=O)c1ccc(-c2ccccc2)cc1)c1ccc(F)cc1,24µM*,3%,-7%,13%,nt,2%
O=C(Nc1ccccc1)Nc1cccc(Cl)c1,9.5µM*,3.5µM*,?,?,15%,?
CCOc1ccc(OCCSc2nc(-c3ccccc3)cc(=O)[nH]2)cc1,0%,-4%,0%,-7%,-11%,11%
Cc1ccc(Nc2nc(-c3sc(NC(=O)c4ccc([N+](=O)[O-])cc4)nc3C)cs2)cc1,?,0%,-2%,?,-9%,3%
CC(C)(C)NC(=S)Nc1ccc(Br)cc1,19µM*,15%,6%,24%,-22%,2%
O=c1[nH]c(Nc2nc3ccccc3o2)nc2c1CCCC2,1.5µM*,0.32µM*,0.32µM*,?,3.5µM*,?
COc1ccc(-c2csc3ncnc(N4CCN(c5ccccc5[N+](=O)[O-])CC4)c23)cc1,-1%,-37%,-9%,5.2µM*,nt,-10%
CC(=O)Oc1cccc(N2C(=O)C3C(C2=O)C2C=CC3C23CC3)c1 (configuration not stated),3%,4%,0%,3%,14%,2%
COc1cccc(Nc2nc(-c3cccs3)nc3ccccc23)c1,?,-3%,0%,23µM*,-3%,-6%
O=C(Nc1ccc(C(=O)OC2CCCCC2)cc1)c1ccncc1,?,-5%,-2%,?,nt,13%
CCN(CC)C(=O)c1nc[nH]c1C(=O)N1CCN(c2ccccc2)CC1,5%,-3%,-3%,7%,nt,2%
CCOC(=O)c1c(NC(=S)N2CCN(C)CC2)sc2c1CCN(C(=O)OCC)C2,4%,12%,-2%,16µM*,nt,-5%
Cc1occc1C(=O)Nc1ccc2ccccc2c1,3.4µM*,2.5µM*,1.4µM*,?,11µM*,?
COc1ccc2c(CC(=O)OCc3nc4ccsc4c(=O)[nH]3)coc2c1,nt,nt,nt,8%,nt,6%
Cc1ccc(-c2cc(C(=O)NC3CCCCC3)no2)cc1,?,3.5µM*,2.5µM*,?,nt,17%
Cc1ccc(C(=O)O/N=C/c2c(C)nn(C)c2Cl)cc1,11µM*,-6%,-1%,-2%,-1%,-3%
COc1ccc(-c2cc(-c3nnc(COC(=O)CC4CCCC4)o3)c3ccccc3n2)cc1OC,?,-1%,3%,21µM*,-10%,-7%
COc1ccc(NC(=O)COC(=O)c2ccc3ccccc3n2)cc1,-1%,-6%,2%,0%,nt,1%
O=C(Nc1nccs1)C1CC(=O)N(c2ccccc2)C1 (configuration not stated),-1%,-1%,-8%,?,nt,-2%
Cn1c(=O)c2c(ncn2CC(=O)OCC(=O)c2ccc(F)c(F)c2)n(C)c1=O,5%,-3%,-4%,9%,nt,1%
CCN(CC)c1ccc(Nc2nc(-c3cccnc3)cs2)cc1,11µM*,3.2µM*,2.8µM*,?,nt,11%
Cc1ccc(N=Cc2c(O)c3ccccc3oc2=O)c(C)c1,0.21µM*,1%,-3%,?,nt,4%
Cc1cc(C)n(C(=O)/C=C/c2cccs2)n1,17µM*,-4%,-10%,?,nt,4%
CNC(=O)C1CCN(C(=O)N2CC(C)Oc3ccc(Cl)cc32)CC1 (configuration not stated),3%,nt,nt,nt,nt,nt
Cc1ccc2cc(C#N)c(SCC(=O)NCC3CCCO3)nc2c1 (configuration not stated),3%,0%,0%,15%,-1%,-3%
SMILES,FLuc modulator,Rab9 prom act,NPC1 prom act,ELG1 repair inh,SMN2 splice up,ELG1 genotox
CCCCCCNC(=O)c1c[nH]c2ccc(S(=O)(=O)N(C)c3ccc(C(C)C)cc3)cc2c1=O,3%,nt,nt,nt,nt,nt
CC(=O)c1cnc2cc(-c3ccc(C)cc3)nn2c1C,3.4µM*,3.5µM*,?,?,11µM*,7.3µM*
CC(C)(C)N1C(=O)Cc2c1nc(N)c1c(N)nc(N3CCCCC3CO)c(C#N)c21 (configuration not stated),8.5µM*,23%,24%,18%,2%,2%
COc1ccccc1OCC(=O)Nc1ccc(Cl)cc1,?,20%,13%,?,?,14%
Cc1ccc(Nc2nc3c(c(=O)[nH]2)CCCC3)cc1,?,?,?,?,?,12%
Cc1ccc(C(=O)O/N=C/c2c(N3CCOCC3)n(C)c3ccccc23)cc1,6µM*,-39%,-17%,?,-47%,-13%
Cc1cccc(Cc2cnc(NC(=O)C3=NCCN3)s2)c1,0%,25%,1%,?,18%,-7%
CCOc1ccc(-c2csc(NC(=O)c3ccco3)n2)cc1,12µM*,?,24%,?,nt,?
Cc1ccc(/C=C/C(=O)N2CCc3ccccc32)o1,1.9µM*,2.5µM*,2.8µM*,?,nt,8.2µM*
Cc1cc2nc(-c3ccc(SCC(=O)N4CCOCC4)nc3)[nH]c2cc1C,0.67µM*,3.5µM*,?,?,?,2%
CCc1ccc(-c2nc(CN3CCC(C(=O)NCc4ccc(F)cc4)CC3)c(C)o2)cc1,?,-2%,5%,15µM*,-29%,-6%
CCn1cc(C(=O)NCCCN2CCCC(C)C2)c(=O)c2cc(S(=O)(=O)N3CCOCC3)ccc21 (configuration not stated),-2%,-2%,2%,12%,nt,1%
O=C(N[C@@H](Cc1c[nH]c2ccccc12)C(=O)O)c1ccc(Cl)cc1,17µM*,12%,-1%,14%,6%,-4%
CCc1c(C)nc2cc(-c3ccc(OC)c(OC)c3)nn2c1N1CCC(C)CC1,2%,-17%,-3%,?,13%,4%
O=C(N/N=C/c1c[nH]c2ccccc12)c1cccc([N+](=O)[O-])c1,?,5%,13%,-14%,-8%,0%
O=C(Nc1ccc(CN2CCOCC2)cc1)c1cccs1,12µM*,3.2µM*,?,?,13µM*,?
O=C(CCc1nc2ccccc2s1)c1ccccc1,15µM*,?,28%,?,24%,13%
CCCCCCc1cc2cc(C(=O)Nc3ccc(OC)cc3)c(=O)oc2cc1O,3%,-18%,-8%,?,-16%[1.84 µM],-4%
